Data as given in PubChem BioAssay (NCATS).
“And” between values parts separate entries of the source, which are not always exact repeats. Equal entries are not always repeated. Records with an inconclusive call do not appear. The source made the active and inactive calls. Calls come from the whole dose curve.

molecular target: Peroxisome proliferator-activated receptor delta (Homo sapiens) (UniProt Q03181); test: qHTS assay for small molecule agonists of peroxisome proliferator-activated receptor delta signaling (AID 588534); settings: HEK293T PPARdelta-UAS-bla, beta-lactamase ratio, 18 h; series mostly up to 76.7 µM; activation: at the top concentration;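 note: 0% = DMSO basal wells and 100% = positive control agonist at 10 µM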
Sequence (Q03181 whole entry, looked up): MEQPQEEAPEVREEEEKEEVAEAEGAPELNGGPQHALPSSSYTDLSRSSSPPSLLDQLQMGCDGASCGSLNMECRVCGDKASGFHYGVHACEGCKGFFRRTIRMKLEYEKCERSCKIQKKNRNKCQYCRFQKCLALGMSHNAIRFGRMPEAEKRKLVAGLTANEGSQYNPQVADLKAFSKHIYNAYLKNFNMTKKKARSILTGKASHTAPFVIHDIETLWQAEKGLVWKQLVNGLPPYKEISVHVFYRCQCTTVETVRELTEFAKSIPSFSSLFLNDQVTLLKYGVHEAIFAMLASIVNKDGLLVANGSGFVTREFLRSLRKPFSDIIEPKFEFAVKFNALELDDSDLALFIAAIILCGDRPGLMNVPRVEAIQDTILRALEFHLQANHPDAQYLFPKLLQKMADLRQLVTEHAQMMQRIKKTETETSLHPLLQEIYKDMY
Procedure, shortened: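 Fluorescence from CCF4 substrate cleavage by beta-lactamase reporter, read 2 hrs at RT, measured agonist activity. Compounds were tested with 18 hrs exposure at 37 C. Concentration-response data fitted to Hill equation.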

| Compound | activation | outcome |
| --- | --- | --- |
| O=c1[nH]c(=O)n([C@H]2C[C@H](O)[C@@H](CO)O2)cc1Br | -8.9% (inactive) | – |
| Nc1ccc([As](=O)(O)O)cc1 | 2.38% (inactive) | – |
| CC(=O)N1CCN(c2ccc(OC[C@H]3CO[C@](Cn4ccnc4)(c4ccc(Cl)cc4Cl)O3)cc2)CC1 | -14.1% (inactive) | – |
| Nc1nc(N)nc(NC2CC2)n1 | 5.35% (inactive) | – |
| Clc1ccc(C(c2ccc(Cl)cc2)C(Cl)(Cl)Cl)cc1 | -10.5% (inactive) | – |
| Nc1ccc(S(=O)(=O)c2ccc(N)cc2)cc1 | – | inactive |
| CCOC(=O)CC(SP(=S)(OC)OC)C(=O)OCC (stereo not given) | – | inactive |
| C[C@]1(O)CC[C@H]2[C@@H]3CCC4=CC(=O)CC[C@]4(C)[C@@]3(F)[C@@H](O)C[C@@]21C | -4.57% (inactive) | – |
| COc1cc(C=O)ccc1O | – | inactive |
| [N-]=[N+]=CC(=O)OC[C@H](N)C(=O)O | -1.01% (inactive) | – |
| CC(=O)Nc1ccccc1 | 5.62% (inactive) | – |
| COP(=S)(OC)Oc1ccc(SC)c(C)c1 | – | inactive |
| COP(=S)(OC)Oc1cc(Cl)c(Cl)cc1Cl | -1.69% (inactive) | – |
| NCCc1ccc(O)cc1 | -1.63% (inactive) | – |
| COP(=S)(OC)SCN1C(=O)c2ccccc2C1=O | -10.7% (inactive) | – |
| CC(C)NC(C)C | -1.21% (inactive) | – |
| O=P1(N(CCCl)CCCl)NCCCO1 (stereo not given) | – | inactive |
| CC(C)c1cccc(C(C)C)c1O | 7.79% (inactive) | – |
| Nc1ccc(C(=O)O)cc1 | -3.22% (inactive) | – |
| O=C(O)CCCc1ccc(N(CCCl)CCCl)cc1 | -9.35% (inactive) | – |
| C[C@]12CCC(=O)C=C1CC[C@@H]1[C@@H]2CC[C@]2(C)C(=O)CC[C@@H]12 | -6.16% (inactive) | – |
| COc1ccc2[nH]cc(CCNC(C)=O)c2c1 | – | inactive |
| Oc1ccccc1 | – | inactive |

test system: not listed separately; test: qHTS assay for small molecule antagonists of peroxisome proliferator-activated receptor delta signaling (AID 588535); settings: HEK293T PPARd-UAS-bla, beta-lactamase FRET ratio, 18 h; 460 nm channel;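 note: cells co-treated with a PPAR-delta agonist as stimulator during compound exposure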
Procedure, shortened: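 Antagonist-mode beta-lactamase reporter (GeneBLAzer PPAR-delta-UAS-bla) in HEK293T cells, 2% charcoal/dextran FBS, 4000 cells/well. Compound titrations, 18 h at 37 C; CCF4 ratio read, IC50 and efficacy from Hill fits.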

| Compound | max response |
| --- | --- |
| Nc1ccc([As](=O)(O)O)cc1 | -12.8% |
| Nc1nc(N)nc(NC2CC2)n1 | 47% |
| Clc1ccc(C(c2ccc(Cl)cc2)C(Cl)(Cl)Cl)cc1 | -51.4% |
| CCOC(=O)CC(SP(=S)(OC)OC)C(=O)OCC (stereo not given) | 0.513% |
| C[C@]1(O)CC[C@H]2[C@@H]3CCC4=CC(=O)CC[C@]4(C)[C@@]3(F)[C@@H](O)C[C@@]21C | -0.651% |
| [N-]=[N+]=CC(=O)OC[C@H](N)C(=O)O | 46.8% |
| COP(=S)(OC)Oc1ccc(SC)c(C)c1 | 3.56% |
| COP(=S)(OC)Oc1cc(Cl)c(Cl)cc1Cl | 28.8% |
| NCCc1ccc(O)cc1 | -1.35% |
| O=P1(N(CCCl)CCCl)NCCCO1 (stereo not given) | 34.9% and 30.3% |
| CC(C)c1cccc(C(C)C)c1O | -11.4% |
| O=C(O)CCCc1ccc(N(CCCl)CCCl)cc1 | 26.1% |
